In PubChem BioAssay AID1159580 (chemical genetic matrix, 2015):
In all, about 5,500 compounds went through this assay and about 2,000 (36%) were called active. Not shown: some 18% with an inconclusive outcome. Rule as the data show it: active = normalized growth mostly below about 0.91 (no sharp cut-off); inconclusive = no clear call, values can overlap the other calls; inactive = mostly above about 0.92. This is one part of the list.

Experiment: chemical genetic growth profiling, strain panel (AID 1159580);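 also: tested at 20 µM; growth read once vehicle control cultures reached saturation at 30 °C; 1 = growth at the plate median or of vehicle wells; lower values mean less growth of the strain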
Conditions: growth OD

Measured: normalized growth

Cc1cc(O)c(C=O)c2c1C(=O)Oc1c(COC(=O)/C=C/C(=O)O)c(O)c(C(=O)O)c(C)c1O2
active: S. cerevisiae deletion strains, locus YLL001W, strain dnm1, hits give low values 0.888 | S. cerevisiae deletion strains, locus YLR357W, strain rsc2, hits give low values 0.841 | S. cerevisiae deletion strains, locus YMR058W, strain fet3, hits give low values 0.311 | S. cerevisiae deletion strains, locus YNL209W, strain ssb2, hits give low values 0.804 | S. cerevisiae deletion strains, locus YOR106W, strain vam3, hits give low values 0.709 | S. cerevisiae deletion strains, locus YOR270C, strain vph1, hits give low values 0.503 | S. cerevisiae deletion strains, locus YPL051W, strain arl3, hits give low values 0.831 | S. cerevisiae strains, strain wild type, hits give low values 0.874
inactive: S. cerevisiae deletion strains, locus YJR043C, strain POL32, hits give low values 0.954 | S. cerevisiae deletion strains, locus YJR066W, strain TOR1, hits give low values 0.931 | S. cerevisiae deletion strains, locus YJR075W, strain HOC1, hits give low values 0.962 | S. cerevisiae deletion strains, locus YKL009W, strain mrt4, hits give low values 0.974 | S. cerevisiae deletion strains, locus YKL068W, hits give low values 0.993 | S. cerevisiae deletion strains, locus YKL085W, strain MDH1 (second series), hits give low values 0.991 | S. cerevisiae deletion strains, locus YKL085W, strain MDH1, hits give low values 0.991 | S. cerevisiae deletion strains, locus YKL160W, strain elf1, hits give low values 0.992 | S. cerevisiae deletion strains, locus YKR001C, strain vps1, hits give low values 0.921 | S. cerevisiae deletion strains, locus YKR026C, strain gcn3, hits give low values 0.985 | S. cerevisiae deletion strains, locus YKR091W, strain srl3, hits give low values 1.01 | S. cerevisiae deletion strains, locus YLL026W, hits give low values 1.01 | S. cerevisiae deletion strains, locus YLL041C, strain sdh2, hits give low values 1 | S. cerevisiae deletion strains, locus YLR027C, strain aat2, hits give low values 0.982 | S. cerevisiae deletion strains, locus YLR039C, strain RIC1, hits give low values 0.933 | S. cerevisiae deletion strains, locus YLR058C, strain SHM2, hits give low values 0.937 | S. cerevisiae deletion strains, locus YLR102C, strain apc9, hits give low values 0.991 | S. cerevisiae deletion strains, locus YLR113W, strain HOG1, hits give low values 0.984 | S. cerevisiae deletion strains, locus YLR221C, strain rsa3, hits give low values 0.946 | S. cerevisiae deletion strains, locus YLR258W, strain gsy2, hits give low values 0.987 | S. cerevisiae deletion strains, locus YLR262C, strain YPT6 (second series), hits give low values 0.877 | S. cerevisiae deletion strains, locus YLR262C, strain YPT6, hits give low values 0.936 | S. cerevisiae deletion strains, locus YLR268W, strain sec22, hits give low values 0.924 | S. cerevisiae deletion strains, locus YLR320W, strain mms22, hits give low values 0.959 | S. cerevisiae deletion strains, locus YLR330W, strain CHS5, hits give low values 0.971 | S. cerevisiae deletion strains, locus YLR342W, strain FKS1 (second series), hits give low values 0.98 | S. cerevisiae deletion strains, locus YLR342W, strain FKS1, hits give low values 0.968 | S. cerevisiae deletion strains, locus YLR370C, strain arc18, hits give low values 0.967 | S. cerevisiae deletion strains, locus YLR371W, strain rom2, hits give low values 0.943 | S. cerevisiae deletion strains, locus YLR384C, strain iki3, hits give low values 0.996 | S. cerevisiae deletion strains, locus YLR418C, strain cdc73, hits give low values 0.883 | S. cerevisiae deletion strains, locus YML016C, strain PPZ1, hits give low values 0.957 | S. cerevisiae deletion strains, locus YML032C, strain rad52, hits give low values 1.01 | S. cerevisiae deletion strains, locus YML120C, strain ndi1, hits give low values 1 | S. cerevisiae deletion strains, locus YML124C, strain tub3, hits give low values 0.996 | S. cerevisiae deletion strains, locus YMR078C, strain ctf18, hits give low values 0.986 | S. cerevisiae deletion strains, locus YMR125W, strain sto1, hits give low values 1.08 | S. cerevisiae deletion strains, locus YMR129W, hits give low values 1.01 | S. cerevisiae deletion strains, locus YMR205C, strain PFK2, hits give low values 0.998 | S. cerevisiae deletion strains, locus YMR223W, strain ubp8, hits give low values 0.961 | S. cerevisiae deletion strains, locus YMR231W, strain pep5, hits give low values 0.94 | S. cerevisiae deletion strains, locus YMR307W, strain GAS1, hits give low values 0.72 | S. cerevisiae deletion strains, locus YNL067W, strain RPL9B, hits give low values 0.92 | S. cerevisiae deletion strains, locus YNL071W, strain lat1, hits give low values 1 | S. cerevisiae deletion strains, locus YNL183C, strain NPR1, hits give low values 0.931 | S. cerevisiae deletion strains, locus YNL233W, strain BNI4, hits give low values 0.967 | S. cerevisiae deletion strains, locus YNL248C, strain rpa49, hits give low values 1.01 | S. cerevisiae deletion strains, locus YNL250W, strain rad50, hits give low values 0.956 | S. cerevisiae deletion strains, locus YNL271C, strain bni1, hits give low values 0.954 | S. cerevisiae deletion strains, locus YNL298W, strain CLA4, hits give low values 0.966 | S. cerevisiae deletion strains, locus YNL307C, strain MCK1, hits give low values 0.98 | S. cerevisiae deletion strains, locus YNL322C, strain KRE1 (second series), hits give low values 1.04 | S. cerevisiae deletion strains, locus YNR049C, strain mso1, hits give low values 0.995 | S. cerevisiae deletion strains, locus YNR052C, strain pop2, hits give low values 0.963 | S. cerevisiae deletion strains, locus YOL012C, strain htz1 0.751 | S. cerevisiae deletion strains, locus YOL147C, strain pex11, hits give low values 0.994 | S. cerevisiae deletion strains, locus YOR001W, strain rrp6, hits give low values 0.961 | S. cerevisiae deletion strains, locus YOR061W, strain CKA2, hits give low values 0.95 | S. cerevisiae deletion strains, locus YOR069W, strain VPS5, hits give low values 0.976 | S. cerevisiae deletion strains, locus YOR070C, strain gyp1, hits give low values 0.988 | S. cerevisiae deletion strains, locus YOR080W, strain dia2, hits give low values 1.02 | S. cerevisiae deletion strains, locus YOR083W, strain WHI5, hits give low values 0.937 | S. cerevisiae deletion strains, locus YOR136W, strain idh2, hits give low values 0.988 | S. cerevisiae deletion strains, locus YOR144C, strain elg1, hits give low values 0.993 | S. cerevisiae deletion strains, locus YOR184W, strain ser1, hits give low values 0.946 | S. cerevisiae deletion strains, locus YOR231W, strain MKK1, hits give low values 0.953 | S. cerevisiae deletion strains, locus YOR265W, strain rbl2, hits give low values 0.964 | S. cerevisiae deletion strains, locus YOR290C, strain snf2, hits give low values 0.869 | S. cerevisiae deletion strains, locus YOR316C, strain cot1, hits give low values 0.989 | S. cerevisiae deletion strains, locus YPL078C, strain atp4, hits give low values 0.925 | S. cerevisiae deletion strains, locus YPL106C, strain sse1, hits give low values 0.942 | S. cerevisiae deletion strains, locus YPL240C, strain hsp82, hits give low values 1.01 | S. cerevisiae deletion strains, locus YPL256C, strain CLN2, hits give low values 1.01 | S. cerevisiae deletion strains, locus YPR119W, strain clb2, hits give low values 0.991 | S. cerevisiae deletion strains, locus YPR141C, strain kar3, hits give low values 0.96 | S. cerevisiae deletion strains, locus YPR163C, strain tif3, hits give low values 0.987 | S. cerevisiae deletion strains, locus YPR167C, strain met16, hits give low values 0.998 | S. cerevisiae deletion strains, strain wtn01, hits give low values 0.945
